For 40 compounds, Percent Effect results are on record in ChEMBL document CHEMBL3988442, “University of Dundee, Small-Polar-MMV Screening Library” (2021).

The target in this assay is AMP-activated protein kinase, AMPK (Homo sapiens) (UniProt P54646+O43741+P54619+Q9UGJ0+Q9Y478+Q13131+Q9UGI9). Put plainly: AMP-dependent Kinase enzyme assay. An in vitro enzyme assay that detects ADP turnover that is directly proportional to AMPK activity. This uses naive AMPK that is activated during the assay with MK-8722. It is filed as functional. Also noted: scale not given: direction of the effect not stated beside the values. The settings on record: 30 µM.
For the compound `CCn1nc(C)c(CCN2CC3(CCOC3)CCC2=O)c1C` (stereo not given), the Percent Effect is -1.79%. `CCC(C(=O)NC1(CN2CCOCC2)CCCC1)n1cccn1` (stereo not given): the Percent Effect was 5.49%. `COc1c(C)cnc(CN2CCn3c(nnc3C3CC3)C2)c1C`: the Percent Effect turned out to be 8.46%. The figure for `NC(=O)CCC1CCCN(Cc2cnc(N3CCCCC3)nc2)C1` (stereo not given) is 7.08%; for `CN(C)c1ccccc1C(=O)N1CCCC(c2cccc(C(=O)O)c2)C1` (stereo not given) it is 2.89%. With `CN(Cc1cnccn1)c1cncc(Br)c1` the figure was 3.25%; with `COc1ccccc1S(=O)(=O)N1CCN(C)[C@@H]2CS(=O)(=O)C[C@@H]21`, -1.29%. The figure for `O=C1CC2(CCN(Cc3ccc(-c4ccccc4)s3)C2)C(=O)N1` (stereo not given) is 84.9%; for `CCC1CCCCN1C(=O)Cn1cnc(C#N)n1` (stereo not given) it is -0.907%. `CC(C)c1noc(C(C)N2CCN(Cc3noc(C4CC4)n3)CC2)n1` (stereo not given): the Percent Effect was -0.511%. On to `O=C(NC1CC1)C1CNCCN1C(=O)CCOc1ccccc1` (stereo not given), for which the Percent Effect was 4.98%. The figure for `COCCn1ccnc1C1CCCN(C(=O)CSc2nnc(C)o2)C1` (stereo not given) is 1.51%.

As to `O=C(CN1CCCC(c2ccn[nH]2)C1)N1CCCc2ccccc21` (stereo not given), the Percent Effect is -2.2%. On to `CC(C)c1ccc(/C=C/CC(=O)NC2CCN(C(N)=O)CC2)cc1`, for which the Percent Effect was -2.39%. The figure for `Cc1c(C(=O)N2CCCN(S(C)(=O)=O)CC2)cnn1C` is 10.1%; for `CCOC(=O)c1n[nH]cc1CN1CCCC(N(C)Cc2ccccc2)C1` (stereo not given) it is -0.954%; for `N#Cc1cccnc1NCCc1cc(F)cc2c1OCOC2` it is 22.2%.

Take `COc1cc(N2CCN(Cc3ccsc3)C(CCO)C2)nc(N)n1` (stereo not given): the Percent Effect is -5.18%. For the compound `COCCS(=O)(=O)NCc1ccc(N(C)C)c(C)c1`, the Percent Effect came to 6.36%. As to `Cc1ncccc1C(=O)Nc1cccc(Cn2ccccc2=O)c1`, the Percent Effect was found to be 3.58%. With `CCS(=O)(=O)N1Cc2ccccc2CC1C(=O)OCc1cc(C)no1` (stereo not given) the figure was 5.87%.

As for `NC(=O)CN1CCC(C(=O)NCC(O)c2cccc(F)c2)CC1` (stereo not given), the Percent Effect is -5.48%.

In the case of `CC(C)(C)c1nc(CC(=O)NCCC(=O)Nc2ccncc2)cs1`, the Percent Effect is -4.57%. The figure for `CC(C)N(CC(N)=O)C(=O)CCC(=O)c1ccc(F)cc1F` is -2.63%; for `CN(Cc1cccs1)Cc1nnsc1Cl` it is 12.6%. Consider `Cc1cc(CNC(=O)c2cc(NC(=O)C(C)C)ccc2Cl)no1`, for which the Percent Effect worked out at 4.16%. With `COc1cccc(CN(C)C(C)C(=O)Nc2nc(C)c(C)s2)c1` (stereo not given) the figure was 5.13%.

Regarding `OC(c1cnn(-c2ccccc2)c1)C(F)(F)F` (stereo not given), the Percent Effect was -6.83%. The figure for `CC(NS(N)(=O)=O)c1ccc(OCc2ccc(F)cc2)cc1` (stereo not given) is 3.51%. For `CCC1COCCN1C(=O)NCc1nccn1CC(C)C` (stereo not given), the Percent Effect is -3.83%. The figure for `CN(C)C(=O)N1CCCC(C(=O)N(C)Cc2cnc(N)nc2)C1` (stereo not given) is -2.52%; for `CCC[C@H]1CN(C(=O)c2ccc3[nH]c(CO)nc3c2)C[C@@H]1N` it is 8.21%.

As to `CC(C)c1cc(NCc2csc(N(C)C)n2)nc(N)n1`, the Percent Effect was -10.6%. With `Cc1cc(-c2cnc(N3CCCC3)nc2C(C)C)on1` the figure was 16.6%; with `Cc1cc(C)nc(NC2CCN(CCOC(C)C)CC2)n1`, 7.53%. With `CC(Oc1ccc2c(c1)OCO2)C(=O)N1CCC(N2CCCC2)CC1` (stereo not given) the figure was 6.31%; with `O=C(NCC[S+]([O-])c1ccccc1)c1ccc2[nH]c(=O)[nH]c2c1` (stereo not given), 6.24%. The figure for `CCc1nnc2n1CCN(C(=O)C(C)Oc1ccc(C#N)cc1)C2` (stereo not given) is 10.6%. Consider `CCC(NC(=O)c1cnc(N(C)C)nc1C)c1ccc(S(C)(=O)=O)cc1` (stereo not given), for which the Percent Effect is -4.95%.

For `Cn1ccc(C(=O)N2CCCCC2c2cc(CCO)[nH]n2)n1` (stereo not given), the Percent Effect is 30.2%.
